Experimental data reported in PubChem BioAssay AID1209 (Sanford-Burnham Center for Chemical Genomics, 2008).
In all, about 190,000 compounds went through this assay and about 810 (0.43%) were called active. No stated cut-off is given here; in the data, active means inhibition above about 50%; inactive means the rest. What follows is part of a selection rich in actives, with near analogues and random picks from the rest.

biological target: Mannose-6-phosphate isomerase (Homo sapiens) (UniProt P34949); assay: MPI enzyme activity inhibition – biochemical, fluorescence intensity, coupled assay, primary screen (AID 1209); conditions: purified PMI enzyme, at 20 µM, stronger effect = higher value;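 further: plate controls were DMSO vehicle for no effect and wells lacking substrate for full effect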
Sequence (P34949 whole entry, looked up): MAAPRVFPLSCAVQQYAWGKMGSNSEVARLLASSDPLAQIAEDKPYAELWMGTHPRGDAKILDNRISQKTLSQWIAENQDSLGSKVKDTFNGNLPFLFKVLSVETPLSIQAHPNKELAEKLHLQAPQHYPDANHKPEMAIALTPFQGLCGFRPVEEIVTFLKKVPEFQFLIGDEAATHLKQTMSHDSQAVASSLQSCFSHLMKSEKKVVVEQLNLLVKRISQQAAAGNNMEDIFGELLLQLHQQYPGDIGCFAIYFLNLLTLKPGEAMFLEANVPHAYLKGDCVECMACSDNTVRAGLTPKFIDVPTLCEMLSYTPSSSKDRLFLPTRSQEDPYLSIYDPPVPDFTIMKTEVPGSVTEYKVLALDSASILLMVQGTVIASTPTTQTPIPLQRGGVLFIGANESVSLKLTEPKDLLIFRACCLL

Row | Structure (SMILES) | inhibition
1 | O=C1CCC([N+](=O)[O-])C(c2cccc(Br)c2)N1 (stereo not drawn) | -1% (inactive)
2 | COc1ccc(NC(=O)Nc2ccccc2SC)c(OC)c1 | 16.5% (inactive)
3 | Oc1ccc(-c2csc(Nc3ncccn3)n2)cc1O | 58% (active)
4 | CCOc1cc(C(=O)Nc2cccc(C(C)=O)c2)ccc1OCC(=O)N1CCCCC1 | 8.7% (inactive)
5 | CCOc1c(O)ccc(/C=C2\SC(=S)NC2=O)c1[N+](=O)[O-] | 55.7% (active)
6 | O=C(CCCn1cnc([N+](=O)[O-])n1)Nc1ccc(Cl)cc1Cl | 8.7% (inactive)
7 | COc1ccc(CCNC(=O)c2nnn(-c3cccc(C)c3)c2N)cc1OC | 4.4% (inactive)
8 | COC(=O)c1nn(-c2ccccc2)c(=O)cc1Oc1ccc(Cl)cc1 | -15.5% (inactive)
9 | Cc1nnc(SCC(=O)N2CC(=O)Nc3ccccc32)n1C | -5.6% (inactive)
10 | COc1cccc(CNC(=O)CCC2CCCN(C3CCOCC3)C2)c1 (stereo not drawn) | 5.9% (inactive)
11 | S=C(Nc1ccccc1)N1CCN(C(=S)c2ccccc2)CC1 | 13.6% (inactive)
12 | COc1ccc2nc(S(=O)Cc3ncc(C)c(OC)c3C)[nH]c2c1 (stereo not drawn) | 72.5% (active)
13 | Cc1cc(C(=O)Nc2ccc(N3CCOCC3)cc2)c2ccccc2n1 | 6.1% (inactive)
14 | CCOc1cccc(OCCOCCOc2ccccc2C(C)=O)c1 | 4.1% (inactive)
15 | CCn1c(SCC(=O)N/N=C/c2ccc(OC)c(OC)c2)nc2ccccc21 | 8.4% (inactive)
16 | CC(C)C(C)NC(=O)COC(=O)c1cccc(C(=O)OCC(=O)NC(C)C(C)C)n1 (stereo not drawn) | 21.9% (inactive)
17 | CCOC(=O)C1CCN(C(=O)c2c(-c3c(Cl)cccc3Cl)noc2C)CC1 | 9.4% (inactive)
18 | CCCn1c(NCc2ccccc2NS(=O)(=O)c2ccc(C)cc2)nc2ccccc21 | 27.9% (inactive)
19 | CCc1ccc2c(c1)CCCN2C(=O)c1ccccc1C(=O)O | 0.4% (inactive)
20 | CCCC(=O)n1nc(-c2cccnc2)nc1NCc1ccc(OC)cc1 | 86.5% (active)
21 | COC(=O)c1cc(=O)nc2sc(-c3cccs3)nn12 | 7.5% (inactive)

Row | Structure (SMILES) | inhibition
22 | COC(=O)c1ccc2c(c1)C(C)(C)C(/C=C/c1ccccc1O)=[N+]2C | 39.9% (inactive)
23 | CCn1c(N)c(C(=O)NC)sc1=S | 67.3% (active)
24 | COC(=O)C(C(C)=O)C1=C/C(=N\S(=O)(=O)c2ccc(C)cc2)c2ccccc2C1=O (stereo not drawn) | 22.1% (inactive)
25 | CCOc1ccccc1NC(=O)C1CCN(S(=O)(=O)c2c(C)noc2C)CC1 | 5.5% (inactive)
26 | Cc1ccc(N2C(=O)NC(C(F)(F)F)(C(F)(F)F)C3=C2CC(C)(C)CC3=O)cc1 | 2.1% (inactive)
27 | CCn1nc(CC(=O)Nc2nnc(CC(=O)N3CCCCC3)s2)c2ccccc2c1=O | 4.6% (inactive)
28 | O=C1/C(=C/c2cccc([N+](=O)[O-])c2)CCc2ccccc21 | 14.1% (inactive)
29 | Brc1ccc(N=Cc2ccccn2)cc1 | -9.1% (inactive)
30 | O=C(NCc1ccccc1)C(c1cccs1)N(C(=O)c1csnn1)C1CC1 (stereo not drawn) | 4.8% (inactive)
31 | Cc1ccccc1Cn1c(=O)sc2ccccc2c1=O | 6% (inactive)
32 | CCOc1ccc(NC(=S)Nc2ccc(OCC)cc2)cc1 | 7.6% (inactive)
33 | CCN(C(=O)c1ccnn1C)c1ccccc1 | -6.3% (inactive)
34 | O=C(CCc1ccc(S(=O)(=O)N2CCOCC2)cc1)N/N=C/c1ccc(F)cc1F | 4.8% (inactive)
35 | Cc1ccc(Nc2nc(=O)c3cccnc3s2)cc1 | 1.7% (inactive)
36 | Cc1ccc(O)c(C(=O)c2cnc3c(c2)CN(C)C(=O)N3)c1 | 3.7% (inactive)
37 | CN(Cc1cccnc1)C(=O)CNC(=O)c1ccc(Cl)cc1Cl | -2.4% (inactive)
38 | COCCN(CCOC)S(=O)(=O)c1ccc(C(=O)Nc2nnc(COC)o2)cc1 | -8.8% (inactive)
39 | CCC(=O)OCCNc1cc(SCCC(=O)OC)c2nonc2c1[N+](=O)[O-] | 79.5% (active)
40 | Nc1nnc(SCCOc2ccccc2)s1 | 1.7% (inactive)
41 | O=C(CCc1ccc(S(=O)(=O)N2CCOCC2)cc1)N/N=C/c1ccc(O)c(O)c1O | 57.6% (active)
42 | NCCCNC(=O)c1ccc(/C=N/O)nc1 | 0.9% (inactive)

Row | Structure (SMILES) | inhibition
43 | CNCCOc1ccccc1C(C)(C)C | 5.9% (inactive)
44 | CCOc1ccc(NC(=O)NC(C)CC)cc1 (stereo not drawn) | -3.9% (inactive)
45 | CCN=c1scc(C)n1/N=C/c1ccc(O)c(O)c1O | 82.5% (active)
46 | COc1ccc(N2CCC(CNC(=O)Nc3ccc(C)c(C)c3)C2)cc1 (stereo not drawn) | 43.1% (inactive)
47 | CC1=C(C(=O)Nc2ccccc2C)C2(CCCCC2)C(C(N)=O)C(=S)N1 (stereo not drawn) | -53.8% (inactive)
48 | O=C(/C(=N/N=C/c1ccc(O)c(O)c1)c1ccccc1)c1ccccc1 | 30.7% (inactive)
49 | Nc1[nH]n2c(=O)cc(-c3ccccc3)nc2c1N=Nc1ccc2c(c1)OCO2 | 28% (inactive)
50 | CCC(=O)Nc1ccccc1-c1nnn(CC(=O)N2c3ccccc3CC2C)n1 (stereo not drawn) | 13% (inactive)
51 | CCC/C(O)=C1\C(=O)CC(c2ccccc2)CC1=NC(C)C(=O)O (stereo not drawn) | -5.7% (inactive)
52 | O=[N+]([O-])C1=CC=C2C(=NC3(CCCCC3)N2O)C1=NCCc1ccccc1 | 62.9% (active)
53 | Cc1ccc(C2CC(c3ccccc3)=NN2C(=S)Nc2ccccc2)o1 (stereo not drawn) | 53% (active)
54 | CCN=c1scc(-c2cccs2)n1/N=C/c1cc(OC)ccc1O | -5% (inactive)
55 | O=C(/C=C/c1ccc(S(=O)(=O)N2CCOCC2)cc1)NC(=S)NCCCn1ccnc1 | -0.5% (inactive)
56 | C=CCn1c(NC(=O)c2ccco2)c(S(=O)(=O)c2ccccc2)c2nc3ccccc3nc21 | 7.1% (inactive)
57 | Nc1nc2c(s1)COc1ccccc1-2 | 12.7% (inactive)
58 | O=C(CSc1ccc(-c2ccccn2)nn1)c1ccc(F)cc1 | 62.5% (active)
59 | Cc1cc(C)n(-c2ccc([N+](=O)[O-])cc2)n1 | 7% (inactive)
60 | CCOC(=O)c1sc(NC(=O)CSc2n[nH]c(-c3ccccc3)n2)c(C#N)c1C | 51.7% (active)
61 | Cc1ccc(CC2CC(=O)N(C(Cc3ccccc3)C(=O)O)C2=O)cc1 (stereo not drawn) | 0.9% (inactive)
62 | COc1cc(/C=C(\C#N)c2nc3ccc(C)cc3[nH]2)cc([N+](=O)[O-])c1O | 46.2% (inactive)
63 | CN=c1scc(-c2ccc(F)cc2)n1/N=C/c1ccc(O)c(O)c1 | 50.4% (active)
